# Experimental data: PubChem BioAssay (NCI)
# Compounds without any hit were thinned out: in the full panel of roughly 83,000, 20% have a hit.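 Single-concentration screen, 48 h exposure, 96-well plates. Endpoint: percent growth. Below 10 = active.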 Values without a mark were called inactive. Activity calls are given as the source filed them.
# Key:
# Assay in all cases: NCI-60 one-dose screen, 48 h (100 = growth as untreated, 0 = no growth, -100 = all killed)
# Conditions in all cases: 10 µM unless noted
# HCT-15 colon = tested on: HCT-15 colon
# HT29 colon = tested on: HT29 colon
# SNB-75 CNS = tested on: SNB-75 CNS
# SNB-19 CNS = tested on: SNB-19 CNS
# U251 CNS = tested on: U251 CNS
# PC-3 prostate = tested on: PC-3 prostate
# SK-MEL-5 melanoma = tested on: SK-MEL-5 melanoma
# UACC-62 melanoma = tested on: UACC-62 melanoma
# LOX IMVI melanoma = tested on: LOX IMVI melanoma
# SK-MEL-28 melanoma = tested on: SK-MEL-28 melanoma
# SK-MEL-2 melanoma = tested on: SK-MEL-2 melanoma
# EKVX NSCLC = tested on: EKVX NSCLC
# SN12C renal = tested on: SN12C renal
# UO-31 renal = tested on: UO-31 renal
# TK-10 renal = tested on: TK-10 renal
# ACHN renal = tested on: ACHN renal
# CAKI-1 renal = tested on: CAKI-1 renal
# A498 renal = tested on: A498 renal
# CCRF-CEM leukemia = tested on: CCRF-CEM leukemia
# MOLT-4 leukemia = tested on: MOLT-4 leukemia
Structure (SMILES),growth (HCT-15 colon),growth (HT29 colon),growth (SNB-75 CNS),growth (SNB-19 CNS) [%],growth (U251 CNS),growth (PC-3 prostate),growth (SK-MEL-5 melanoma),growth (UACC-62 melanoma),growth (LOX IMVI melanoma),growth (SK-MEL-28 melanoma),growth (SK-MEL-2 melanoma),growth (EKVX NSCLC),growth (SN12C renal),growth (UO-31 renal),growth (TK-10 renal),growth (ACHN renal),growth (CAKI-1 renal),growth (A498 renal),growth (CCRF-CEM leukemia),growth (MOLT-4 leukemia)
CCN(CC)CCCC(C)Nc1ccnc2ccc(Oc3ccccc3)cc12 (stereo not drawn),49.6%,38.6%,73.2%,89.4,63.5%,84.9%,-89% (active),31.7%,36.4%,-6.8% (active),112%,85.5%,79.1%,68.5%,93.5%,67.1%,79%,48.4%,72.5%,62.6%
COc1ccc(/C=C/C(=O)CCC(=O)O)cc1OC,115%,101%,90.5%,111,107%,111%,109%,110%,99.7%,112%,97.5%,109%,101%,83.3%,104%,108%,95.5%,121%,95.6%,102%
OCCN(CCO)c1ccc2ccccc2c1,98.4%,94.3%,88.1%,104,104%,83.2%,100%,91.4%,91.4%,108%,87.3%,102%,94.2%,65%,97.6%,106%,97.3%,110%,109%,98.8%
COc1cc(Nc2ncccc2/C=C/C(=O)c2cc(OC)c(OC)c(OC)c2)cc(OC)c1OC,74.2%,67.8%,67.9%,80.2,50.8%,74.1%,53.9%,65.8%,17.1%,90.5%,78.3%,90.5%,79.3%,65.6%,121%,76.1%,72%,84.9%,40.8%,70.9%
O=C(O)C(CCc1ccccc1)NCc1ccccc1 (stereo not drawn),99.2%,96.2%,90.3%,97.5,107%,91.3%,109%,94.5%,92%,107%,94.9%,102%,93%,77.8%,91%,95.8%,100%,86.2%,,108%
O/N=C/c1ccncc1,104%,94.5%,96.2%,122,102%,95.9%,105%,111%,100%,115%,112%,100%,121%,102%,100%,109%,84.3%,101%,95.5%,111%
CCCCCCCCCCCCCCCC1=NC(C)(C)CN1C(C)C,-63.5% (active),-50% (active),-13.4% (active),42.6,-67% (active),-41.4% (active),-86.1% (active),-75.5% (active),-79.4% (active),-80% (active),-67.9% (active),5.51% (active),-36.3% (active),-57.5% (active),-74.2% (active),-58.3% (active),-45.4% (active),63.4%,-56.3% (active),-59.8% (active)
C=C(C)[C@@H]1CC[C@]2(C(=O)NC(COC(=O)C(Cl)Cl)(COC(=O)C(Cl)Cl)COC(=O)C(Cl)Cl)CC[C@]3(C)[C@H](CC[C@@H]4[C@@]5(C)CC[C@H](OC(C)=O)C(C)(C)[C@@H]5CC[C@]43C)[C@@H]12,27.9%,4.68% (active),81.2%,70.6,23.4%,11.1%,62.1%,81%,32.4%,86.9%,76.5%,57.7%,37%,55.4%,75.8%,51.1%,48.4%,99.5%,18.3%,6.2% (active)
c1coc(CNc2c3ccccc3nc3ccccc23)c1,44.2%,35.1%,81.5%,62.8,65.1%,67%,84.3%,66.1%,37.1%,97.7%,101%,62.1%,53.5%,39.5%,88.4%,26.2%,41%,20.1%,57.2%,27.2%
O=C(O)c1ccccc1Oc1cc(-c2ccco2)nc(OCCN2CCOCC2)n1,101%,92.5%,92.4%,96.9,113%,127%,99.9%,98.9%,99.5%,106%,100%,113%,97.3%,87.6%,97.4%,107%,96.2%,104%,94.2%,101%
COc1ccccc1/C=N\Nc1ccc([N+](=O)[O-])cn1,102%,107%,110%,103,101%,98.8%,102%,100%,98.5%,120%,102%,92.8%,109%,90.8%,111%,109%,90.4%,106%,106%,103%
CC(C)CC1NC(=O)C(CC(C)C)N(CO)C1=O (stereo not drawn),103%,94.3%,93.4%,99.6,111%,97.3%,104%,96.9%,106%,121%,93.9%,115%,99.4%,84.5%,97.9%,108%,99.8%,95.9%,84.7%,92.7%
COc1cc(C2CC(c3ccc(C)cc3)=NN2C=O)ccc1Oc1ccnc2cc(Cl)ccc12 (stereo not drawn),97.4%,92.3%,-36.1% (active),29.5,7.3% (active),85.3%,97.1%,55.8%,76%,101%,6.3% (active),79.2%,75.7%,95.3%,54.5%,48.3%,69.7%,53.3%,82.8%,80.3%
O=C(Nc1cccc(C2=NCCN2)c1)c1ccc(N=Nc2ccc(C(=O)Nc3cccc(C4=NCCN4)c3)cc2)cc1,82.2%,71.8%,48.7%,53.2,16.5%,63.4%,80.4%,68.4%,75.8%,59.3%,56.6%,62.6%,49.9%,72.8%,40.2%,52.4%,90.7%,66.3%,,80.9%
COc1ccc([C@H]2c3[nH]c4ccccc4c3C[C@H]3C(=O)N(CCCCCCC(=O)NO)CC(=O)N23)cc1,81%,35%,-0.662% (active),48.5,30.4%,11.9%,12.4%,9.81% (active),13.1%,4.8% (active),31.4%,66.8%,46.5%,43.8%,43.5%,22.1%,43.9%,-4.1% (active),13.3%,12.1%
COc1ccc(Nc2nc(N)nc3c(=O)[nH]ccc23)cc1,109%,103%,107%,101,115%,81.5%,111%,111%,102%,124%,111%,105%,113%,64.6%,173%,115%,93.3%,120%,83.9%,97.8%
